Results as given in PubChem BioAssay (NCATS).
Results filed as inconclusive are left out. Where a call stands in place of a potency, no number is given. The source made the active and inactive calls. Calls follow the shape of the dose curve; as a rule, active = well fitted activation curve with a large enough effect; inconclusive = small, poorly fitted or top-dose-only effect; inactive = flat fitted curve, though single readings scatter.

Assay: Primary redox qHTS assay for identification of artifact compounds. (AID 1845223)
Details: Amplex Red/HRP redox cycling with DTT, fluorescence; series mostly up to 53.8 µM
Summary of the method: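 Amplex Red (25 uM) and HRP (250 mU/mL) in HBSS, with compounds for 15 min, then 250 uM DTT for 30 min, room temperature, dark. Fluorescence 525/598 nm read; normalized to DMSO and 10 uM DA3003; Hill fit.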

Row | SMILES | Potency | redox activity (% of DA3003)
1 | COC(=O)C(CC1(O)c2ccccc2N2C(=O)C(CC(C)C)NC21)n1cnc2ccccc2c1=O (stereo not given) | inactive | 
2 | O=C(/C=C/c1ccccc1)O[C@@H]1[C@@H](CO)O[C@@](CO)(O[C@H]2O[C@H](CO)[C@@H](O)[C@H](O)[C@H]2O)[C@H]1O | inactive | 
3 | C=C(C(=O)O)C1CC(O)C2(C)CCCC(C)(O)C2C1 (stereo not given) | inactive | 
4 | C/C=C(/C)C(=O)OC1CC(C)(C)CC2C3=CCC4C5(C)CCC(OC6OC(C)C(OC7OC(C(=O)O)C(O)C(OC8OC(CO)C(O)C(O)C8OC8OC(CO)C(O)C(O)C8O)C7O)C(O)C6O)C(C)(C)C5CCC4(C)C3(C)C(OC(=O)/C=C/C=C/C=C/CCC)C(OC(C)=O)C12CO (stereo not given) |  | 13.7% [at 11.5 µM] (inactive)
5 | C=C1[C@@H]2CC[C@@]3(C)[C@H](c4ccoc4)OC(=O)C[C@]13O[C@H]1CC(=O)C(C)(C)[C@H](C(O)C(=O)OC)[C@]12C (stereo not given in full) | inactive | 
6 | OC[C@H]1O[C@@H](Oc2cc(O)cc(-c3cc4ccc(O[C@@H]5O[C@H](CO)[C@@H](O)[C@H](O)[C@H]5O)cc4o3)c2)[C@H](O)[C@@H](O)[C@@H]1O | inactive | 
7 | NC[C@H]1CCC[C@@H](CNC(=O)[C@@H](Cc2c[nH]c3ccccc23)NC(=O)N2CCC3(C=Cc4ccccc43)CC2)C1 | inactive | 
8 | C=C1CCC2C(C)(C)CCC[C@]2(C)[C@H]1CC/C(C)=C/C(=O)O (stereo not given in full) | inactive | 
9 | COC(=O)C1=CO[C@@H](O[C@@H]2O[C@H](CO)[C@@H](O)[C@H](O)[C@H]2O)[C@H]2[C@@H]1[C@H](O)[C@H](O)[C@]2(C)O | inactive | 
10 | Cc1occc(=O)c1O[C@@H]1O[C@H](CO[C@@H]2OC[C@](O)(CO)[C@H]2O)[C@@H](O)[C@H](O)[C@H]1O | inactive | 
11 | COC(=O)C1=COC(OC2OC(CO)C(O)C(O)C2O)C2C(C)C(OC(C)=O)C(OC(=O)c3ccccc3)C12 (stereo not given) | inactive | 
12 | COC(=O)C1=CO[C@@H](O[C@@H]2O[C@H](CO)[C@@H](O)[C@H](O)[C@H]2O)[C@@H]2[C@@H](CO)[C@@H](O)C(O)[C@H]12 (stereo not given in full) | inactive | 
13 | CC1CCC2(C(=O)OC3OC(CO)C(O)C(O)C3O)CCC3(C)C(=CCC4C5(C)CCC(O)C(C)(CO)C5CCC43C)C2C1(C)O (stereo not given) | inactive | 
14 | COc1ccc(NC(=O)c2ccc(-c3ccc(C(N)=O)cc3C)cc2)cc1N1CCN(C)CC1 | inactive | 
15 | COc1ccccc1Oc1c(NS(=O)(=O)c2ccc(C)cn2)nc(-c2ccncc2)nc1OC | inactive | 
16 | CCC(C)/C=C(C)/C=C/C1=CC2=C(Cl)C(=O)C(C)(OC(C)=O)C(=O)C2=CN1C(CCCN=C(N)N)C(=O)O (stereo not given) | inactive | 
17 | COC1OC(=O)C2=C1C1(C)CCCC(C)(C)C1CC2O (stereo not given) | inactive | 
18 | CCC1OC(=O)C(C)CC(C)C(=O)/C(C)=C/C(C)C(=O)/C=C/C1(C)O (stereo not given) | inactive | 
19 | CC1(C)CC[C@]2(C(=O)O)CC[C@]3(C)C(=CCC4[C@@]5(C)C[C@H](O)[C@H](O[C@@H]6O[C@H](CO)[C@@H](O)[C@H](O)[C@H]6O)[C@@](C)(CO)C5[C@H](O)C[C@]43C)[C@@H]2C1 (stereo not given in full) | inactive | 
20 | C[C@]12CC[C@@H]3c4ccc(O)cc4CC[C@H]3[C@@H]1C[C@@H](O[C@@H]1O[C@H](C(=O)O)[C@@H](O)[C@H](O)[C@H]1O)[C@@H]2O | inactive | 

Row | SMILES | Potency | redox activity (% of DA3003)
21 | O=C1C[C@@]2(C(=O)N1)C(=O)N(Cc1ccc(Br)cc1F)C(=O)c1cccn12 | inactive | 
22 | C[C@@]1(O)[C@H](O)[C@@H](CO)O[C@H]1n1cnc2c(=O)[nH]c(N)nc21 | inactive | 
23 | O=C(Cn1c2ccccc2c2nc3n(c(=O)c21)CCS3)N1CCCC1 | inactive | 
24 | O=C(O)[C@H](Cc1ccccc1)Oc1ccc(-c2ccccc2)cc1 | inactive | 
25 | COc1c2c(c(C)c3c1C(=O)OC3)OC1(C)CC(O)C34OC(O)(CCC3(C)C1C2)OC4(C)C (stereo not given) | inactive | 
26 | COc1cc(C2Oc3c(OC)cc(/C=C/C(=O)OC4CC(O)(C(=O)O)CC(O)C4O)cc3C2CO)ccc1O (stereo not given) | inactive | 
27 | Cc1c(F)cc(C(=O)NC2CC2)cc1-c1ccc(C(=O)NCC(C)(C)C)cn1 | inactive | 
28 | CC1=C2C[C@H]3OC(=O)[C@H](O)[C@@]4(O)[C@@H](C)[C@@H](O)[C@H](O)C([C@@]2(C)[C@H](O)[C@@H](O)C1)[C@@]34C (stereo not given in full) | inactive | 
29 | CC(C)c1ccc2c(c1)[C@H](O)CC1[C@@](C)(C(=O)O)CCC[C@]21C (stereo not given in full) | inactive | 
30 | CC(=O)O[C@H]1C[C@@H](O)C(C)(C)C2C[C@@H](OC(C)=O)[C@@]3(C)C4=CCC(C(CO)CC(O)C5OC5(C)C)[C@]4(C)CCC3[C@]21C (stereo not given in full) | inactive | 
31 | CC(C(=O)Nc1cc(C#N)ccc1CCCC(=O)O)c1ccc(F)c2ccccc12 (stereo not given) | inactive | 
32 | COc1cc(O)c(C(=O)O)c(CCc2ccccc2)c1 | inactive | 
33 | O=C(O)C[C@H]1CCC(=O)[C@@H]1C/C=C\CCO | inactive | 
34 | OC[C@@]1(O)CO[C@@H](OC[C@H]2O[C@@H](Oc3ccccc3)[C@H](O)[C@@H](O)[C@@H]2O)[C@@H]1O | inactive | 
35 | CC(=O)O[C@@H]1CC2C(C)(C)C(=O)C=C[C@]2(C)C2CC[C@]3(C)C(=CC(=O)[C@@H]3c3ccoc3)[C@@]21C (stereo not given in full) | inactive | 
36 | NC(=O)[C@@H]1CC[C@H](c2ccc(OCc3ccccc3F)cc2)N1 | inactive | 
37 | Cn1nccc1-c1ccccc1Oc1ccc(S(=O)(=O)Nc2nccs2)cc1C#N | inactive | 
38 | NCCCCN(Cc1nc2ccccc2[nH]1)[C@H]1CCCc2cccnc21 | inactive | 
39 | O=C(N[C@H](Cc1ccccc1)C(=O)O)c1sc2cc(F)ccc2c1Cl | inactive | 
40 | O=C(/C=C/c1ccccc1)OC[C@H]1O[C@@H](OC(=O)c2cc(O)c(O)c(O)c2)[C@H](O)[C@@H](O)[C@@H]1O | inactive | 
